What all share (assay): NCI-60 one-dose screen, 48 h (100 = growth as untreated, 0 = no growth, -100 = all killed)
For one test, the system named is HCT-15 colon. As to conditions: 10 µM unless noted.
The next test has as its system HT29 colon. As to conditions: 10 µM unless noted.
A further test has as its system SNB-75 CNS. As to conditions: 10 µM unless noted.
For a further test, the system named is SNB-19 CNS. Conditions: 10 µM unless noted.
The test system of a further test is U251 CNS. Conditions: 10 µM unless noted.
Another test has as its system PC-3 prostate. Conditions: 10 µM unless noted.
The test system of another test is SK-MEL-5 melanoma. As to conditions: 10 µM unless noted.
In a further test the test system is UACC-62 melanoma. Conditions: 10 µM unless noted.
The next test deals with SK-MEL-28 melanoma. Conditions: 10 µM unless noted.
A further test concerns SK-MEL-2 melanoma. As to conditions: 10 µM unless noted.
For the next test, the system named is EKVX NSCLC. As to conditions: 10 µM unless noted.
A further test concerns SN12C renal. As to conditions: 10 µM unless noted.
The next test concerns UO-31 renal. As to conditions: 10 µM unless noted.
For the next test, the system named is TK-10 renal. As to conditions: 10 µM unless noted.
The subject of a further test is ACHN renal. Conditions: 10 µM unless noted.
The next test has as its system CAKI-1 renal. As to conditions: 10 µM unless noted.
In another test the test system is A498 renal. Conditions: 10 µM unless noted.
The subject of a further test is CCRF-CEM leukemia. Conditions: 10 µM unless noted.
In a further test the test system is MOLT-4 leukemia. Conditions: 10 µM unless noted.
A further test concerns LOX IMVI melanoma. Conditions: 10 µM.

The panel holds about 83,000 compounds, 20% with a hit somewhere; the sample as a whole holds those more often.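 Interpretation: 100, growth as untreated; towards 0, rising growth inhibition; 0, no net growth; 0 to -100, cell death. Compounds scoring below 10 were considered active.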 Unmarked numbers belong to inactive results. Calls of active or inactive are those of the source.

This passage reports growth results from PubChem BioAssay (NCI).

`Cc1nc(Sc2nc3ccc([N+](=O)[O-])cc3s2)sc1C`: the growth with HCT-15 colon was -21.2% (active); in the test with HT29 colon, 10.2%; with SNB-75 CNS, 53.1%; in the test with SNB-19 CNS it was 35.4%; with U251 CNS it was 27.2%; with PC-3 prostate, 23%. Besides, the growth in the test with SK-MEL-5 melanoma was 41.1%; in the test on UACC-62 melanoma it was -15.4% (active); in the test with SK-MEL-28 melanoma, 27.8%; in the test on SK-MEL-2 melanoma, 15.4%; with EKVX NSCLC, 88.5%; with SN12C renal, -29.4% (active). In addition, the growth is 23.5% with UO-31 renal; 19.3% with TK-10 renal; 11.4% in the test on ACHN renal; 28.5% in the test on CAKI-1 renal; 46.5% in the test on A498 renal; -13.5% (active) with CCRF-CEM leukemia. The growth with MOLT-4 leukemia was -7.45% (active).
In the case of `O=[N+]([O-])c1ccc(N2CCN(Cc3ccccc3)CC2)c2c1no[n+]2[O-]`, the growth in the test on HCT-15 colon was -52.8% (active); with HT29 colon it was -70.4% (active); in the test on SNB-75 CNS, 68.4%; in the test with SNB-19 CNS, 37.3%; in the test with U251 CNS, -47.8% (active); with PC-3 prostate, -31.4% (active). The growth in the test on SK-MEL-5 melanoma was 38.1%; with UACC-62 melanoma, 4.15% (active); with SK-MEL-28 melanoma it was 77%; in the test on SK-MEL-2 melanoma it was 64.8%; in the test with SN12C renal, 19.1%; with UO-31 renal it was -78.1% (active). Also, the growth is -15.7% (active) in the test on TK-10 renal; -91.6% (active) in the test on ACHN renal; 15.3% in the test on CAKI-1 renal; 47.6% with A498 renal; -31.6% (active) in the test on CCRF-CEM leukemia; -29.8% (active) with MOLT-4 leukemia.
Regarding `[Cl-].[Rh+3].c1ccc(-c2ccnc3c2ccc2c(-c4ccccc4)ccnc23)cc1.c1ccc(-c2ccnc3c2ccc2c(-c4ccccc4)ccnc23)cc1.c1ccc(-c2ccnc3c2ccc2c(-c4ccccc4)ccnc23)cc1`, the growth is 106% in the test on HCT-15 colon; 99% in the test on HT29 colon; 102% in the test on SNB-75 CNS; 57.5% with SNB-19 CNS; 30.8% with U251 CNS; 75.5% in the test on PC-3 prostate. Further, the growth in the test on SK-MEL-5 melanoma was -38.1% (active); in the test with UACC-62 melanoma, 97.7%; in the test with LOX IMVI melanoma it was 88.7%; in the test with SK-MEL-2 melanoma it was 95.9%; with EKVX NSCLC, 81.1%; in the test with SN12C renal it was 85.8%. The growth was 51.4% in the test on UO-31 renal; 107% in the test with TK-10 renal; 93.6% with ACHN renal; 86.1% with CAKI-1 renal; 76.2% in the test on CCRF-CEM leukemia; 104% in the test with MOLT-4 leukemia.
As for `CN(C)CCN(C)CC(C)(C)C(=O)/C=C/c1ccc(Cl)c(Cl)c1`, the growth in the test with HCT-15 colon was -86.4% [100 µM] (active); with HT29 colon, -77.5% [100 µM] (active); with SNB-75 CNS, -99.3% [100 µM] (active); in the test with SNB-19 CNS, -98.6% [100 µM] (active); with U251 CNS, -95.1% [100 µM] (active); in the test on PC-3 prostate it was -87.2% [100 µM] (active). Further, the growth was -99.3% [100 µM] (active) with SK-MEL-5 melanoma; -95.6% [100 µM] (active) in the test on UACC-62 melanoma; -98.6% [100 µM] (active) in the test with SK-MEL-28 melanoma; -93.3% [100 µM] (active) in the test on SK-MEL-2 melanoma; -82.4% [100 µM] (active) with EKVX NSCLC; -96.2% [100 µM] (active) in the test with SN12C renal. The growth with UO-31 renal was -100% [100 µM] (active); with TK-10 renal, -97.7% [100 µM] (active); in the test with ACHN renal, -100% [100 µM] (active); in the test on CAKI-1 renal, -100% [100 µM] (active); with A498 renal it was -96% [100 µM] (active); in the test on CCRF-CEM leukemia, -0.943% [100 µM] (active). For the same compound, the growth in the test on MOLT-4 leukemia was -23.3% [100 µM] (active).
With `Oc1cc(Cl)ccc1Cc1ccc(Cl)cc1O`, the growth is 52% in the test with HCT-15 colon; 102% in the test on HT29 colon; 76.8% in the test on SNB-75 CNS; 66.1% in the test on SNB-19 CNS; 52.7% with U251 CNS; 43.5% in the test with PC-3 prostate. For the same compound, the growth in the test with SK-MEL-5 melanoma is 11.7%; with UACC-62 melanoma, 32.2%; in the test with SK-MEL-28 melanoma it was 89.3%; with SK-MEL-2 melanoma it was 66.1%; with EKVX NSCLC, 51.2%; in the test on SN12C renal, 36.2%. Also, the growth with UO-31 renal was 46.4%; with ACHN renal it was 49.4%; with CAKI-1 renal, 92.9%; in the test on A498 renal, 126%; in the test on CCRF-CEM leukemia it was 45.7%; in the test on MOLT-4 leukemia, 43.5%.
On to `NC(CS/C(Cl)=C/Cl)C(=O)O` (stereo not drawn), for which the growth in the test on HCT-15 colon is 85.5%; with HT29 colon, 86.8%; with SNB-75 CNS it was 103%; in the test on SNB-19 CNS it was 85.9%; in the test with U251 CNS it was 84.7%; in the test on PC-3 prostate it was 64.1%. Also, the growth was -60.9% (active) with SK-MEL-5 melanoma; 77.4% with UACC-62 melanoma; 73% with SK-MEL-28 melanoma; 53.7% in the test on SK-MEL-2 melanoma; 81.4% in the test on EKVX NSCLC; 87% in the test on SN12C renal. For the same compound, the growth with UO-31 renal was 82.6%; in the test with TK-10 renal it was 117%; in the test with ACHN renal it was 95.2%; with CAKI-1 renal, 89.6%; in the test with A498 renal, -60% (active); in the test with CCRF-CEM leukemia it was 66.5%. Moreover, in the test on MOLT-4 leukemia, the growth is 97.1%.
Regarding `CCCOC(=O)c1nc(N(CC2CCCCC2)C(=O)NC)sc1/N=C/c1ccccc1`, the growth with HCT-15 colon is -70.3% (active); in the test with HT29 colon, -37.7% (active); with SNB-75 CNS, -11.1% (active); in the test with SNB-19 CNS, 24.5%; with U251 CNS, 5.96% (active); in the test with PC-3 prostate, 25.3%. Moreover, the growth was -11.9% (active) in the test on SK-MEL-5 melanoma; 4.74% (active) in the test on UACC-62 melanoma; 35% in the test with SK-MEL-28 melanoma; -0.0368% (active) with SK-MEL-2 melanoma; 9.94% (active) with EKVX NSCLC; 15% with SN12C renal. In addition, the growth in the test on UO-31 renal was 23.9%; with TK-10 renal, 52.5%; in the test with ACHN renal, 17.4%; in the test with CAKI-1 renal, 31.7%; with A498 renal, 63.5%; in the test with CCRF-CEM leukemia, 2.45% (active). Moreover, in the test on MOLT-4 leukemia, the growth was 3.07% (active).
For the compound `CCN(CC)CC(O)CNc1ccc(NCC2CO2)c2c1C(=O)c1ccccc1C2=O` (stereo not drawn), the growth in the test with HCT-15 colon is -38.1% (active); with HT29 colon, -42.9% (active); in the test on SNB-75 CNS, -66% (active); with SNB-19 CNS, 3.77% (active); with U251 CNS it was -51.8% (active); in the test with PC-3 prostate it was -28.4% (active). Moreover, the growth was -89.8% (active) in the test on SK-MEL-5 melanoma; -73.5% (active) with UACC-62 melanoma; -54.1% (active) in the test with LOX IMVI melanoma; -46.5% (active) in the test with SK-MEL-2 melanoma; 23.5% in the test with EKVX NSCLC; -15.9% (active) with SN12C renal. The growth in the test on UO-31 renal was -40.6% (active); in the test on TK-10 renal, -27% (active); in the test on ACHN renal, -55.1% (active); with CAKI-1 renal, -32% (active); in the test on A498 renal, 81.6%; in the test with CCRF-CEM leukemia it was -29.9% (active). For the same compound, in the test with MOLT-4 leukemia, the growth was -23.1% (active).
Regarding `CCOC(=O)c1cc(CC)sc1NC(=O)CC(C)=O`, the growth is 19.9% in the test with HCT-15 colon; 47.8% in the test on HT29 colon; 44.8% in the test with SNB-75 CNS; 29.8% in the test with SNB-19 CNS; 34.7% in the test on U251 CNS; 36.2% in the test with PC-3 prostate. Moreover, the growth in the test with SK-MEL-5 melanoma was 54.3%; in the test on UACC-62 melanoma, 60.4%; in the test with SK-MEL-28 melanoma, 96.7%; in the test with SK-MEL-2 melanoma, 61.5%; in the test with EKVX NSCLC, 51%; in the test with SN12C renal it was 53%. The growth in the test on UO-31 renal was 40.8%; with TK-10 renal, 70.9%; in the test with ACHN renal it was 39.9%; in the test on CAKI-1 renal, 53.1%; in the test on A498 renal, 98.7%; with CCRF-CEM leukemia, 35.5%. For the same compound, the growth in the test with MOLT-4 leukemia is 14.4%.
